Measured values published in PubChem BioAssay (NCATS).
Several values for one entry are separate records, joined by “and”; a condition that tells them apart may be missing. Identical values can stand only once. Results filed as inconclusive are left out. Some structures have more than one record in an assay (separate samples or runs), and their calls can disagree. Activity calls are given as the source filed them. The call rests on the fitted dose curve; in most records, active means well fitted curve in the direction sought with a large enough effect; inconclusive means small, poorly fitted or top-dose-only effect, or another doubt; inactive means no such curve, though single readings can be large; an effect the other way counts as inactive or inconclusive.

test system: not listed separately; experiment: Primary qHTS for inhibitors of nuclear receptor binding SET domain protein 2 (NSD2) in an RCH-ACV wild type WT cells (2C) (AID 1645877); conditions: RCH-ACV (leukaemia line) NSD2 WT (2C) viability, CellTiter-Glo, 72 h; series mostly up to 44.9 µM; activity change, negative = cell killing: at the top concentration; further: nearly all actives have a fitted effect of over 70% in size; further: potency means the concentration at half of the fitted maximal effect; on activity change, negative = cell killing: on the % scale 0 is the no-effect control and ±100 the full control effect

SMILES | activity change, negative = cell killing | Potency | outcome
O=C(O)CN1C(=O)c2cccc3cccc(c23)C1=O | 6.09% (inactive) |  | 
O=C(CCCN1CCN(c2ccccn2)CC1)c1ccc(F)cc1 |  | inactive | 
CC(=O)CCC(=O)O | 9.17% (inactive) |  | 
O=c1cc(CO)occ1O |  |  | inactive
COc1ccc2cc1Oc1cc3c(cc1OC)CC[N+](C)(C)[C@H]3Cc1ccc(cc1)Oc1c(OC)c(OC)cc3c1[C@@H](C2)[N+](C)(C)CC3 |  |  | inactive
CC(C)(O)c1ccccc1CC[C@@H](SCC1(CC(=O)O)CC1)c1cccc(/C=C/c2ccc3ccc(Cl)cc3n2)c1 |  |  | inactive
NC(=O)N/N=C/c1ccc([N+](=O)[O-])o1 |  | 24.3 µM (active) | 
CC1(C)OC(=O)NC1=O |  |  | inactive
CCn1cc(C(=O)O)c(=O)c2cnc(N3CCNCC3)nc21 | -2.44% (inactive) |  | 
Oc1cn2c(n1)Nc1ccc(Cl)c(Cl)c1C2 | 5.48% [at 17.3 µM] (inactive) |  | 
O=Cc1ccccc1C=O | 7.52% (inactive) |  | 
CC(=O)Oc1c(C)c(C)c2c(c1C)CC[C@@](C)(CCC[C@H](C)CCC[C@H](C)CCCC(C)C)O2 |  |  | inactive
NC(=O)c1ncn([C@@H]2O[C@H](CO)[C@@H](O)[C@H]2O)c1N |  | inactive | 
COc1cc2[nH]c(=O)[nH]c(=O)c2cc1OC |  |  | inactive
NCCNCCNCCNCCN | -16.9% [at 9.23 µM] (inactive) |  | 
O=C(O)CC(O)C(=O)O (stereo not drawn) |  |  | inactive

SMILES | activity change, negative = cell killing | Potency | outcome
CC[C@@]1(c2ccccc2)NC(=O)N(C)C1=O |  |  | inactive
O=c1cc[nH]c(=S)[nH]1 | -16.1% (inactive) |  | 
CC1(C)[C@@H]2CC[C@@]1(C)C(=O)C2 |  |  | inactive
C[C@@H]1CN(c2c(F)c(F)c3c(=O)c(C(=O)O)cn(C4CC4)c3c2F)C[C@H](C)N1 |  | inactive | 
CC(=O)O[C@@]12CO[C@@H]1C[C@H](O)[C@@]1(C)C(=O)[C@H](O)C3=C(C)[C@@H](OC(=O)[C@H](O)[C@@H](NC(=O)OC(C)(C)C)c4ccccc4)C[C@@](O)([C@@H](OC(=O)c4ccccc4)[C@H]21)C3(C)C |  | 0.0021 µM (active) | 
Cc1cc2nc3c(=O)[nH]c(=O)nc-3n(C[C@H](O)[C@H](O)[C@H](O)CO)c2cc1C | 6.84% [at 17.3 µM] (inactive) |  | 
Oc1ccc(C(O)CNCCCCCCNCC(O)c2ccc(O)c(O)c2)cc1O (stereo not drawn) | -15.6% (inactive) |  | 
O=C(Oc1ccccc1C(=O)O)c1ccccc1O |  |  | inactive
CC1(C)CO[C@@H](CC(=O)O)CN1 | 5.94% (inactive) |  | 
CCCCC/C(C=O)=C\c1ccccc1 | 7.12% (inactive) |  | 
CCN(CC)C(=O)Nc1ccc(OCC(O)CNC(C)(C)C)c(C(C)=O)c1 (stereo not drawn) |  | inactive | 
O=C1Nc2ccc(Cl)cc2[C@@](C#CC2CC2)(C(F)(F)F)O1 |  | 20.9 µM (active) and 26.3 µM (active) | 
C[C@]12CC[C@@H]3c4ccc(O)cc4CC[C@H]3[C@@H]1CC[C@@H]2OC(=O)CCC1CCCC1 |  | inactive | 
COc1ccccc1O |  | 39 µM (active) | 
CCC(=O)Nc1ccc(O)cc1 | 6.63% (inactive) |  | 

biological target: Rap guanine nucleotide exchange factor 3 (Homo sapiens) (UniProt O95398); experiment: Confirmatory qHTS for antagonist of cAMP-regulated guanine nucleotide exchange factor 3 (EPAC1) (AID 1645880); conditions: EPAC1 Rap1B-BODIPY-GDP exchange, fluorescence; series mostly up to 115 µM; activity, negative = inhibition: at the top concentration; further: nearly all actives have a fitted effect of over 55% in size; further: potency means the concentration at half of the fitted maximal effect;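 on activity, negative = inhibition: plate controls were DMSO only for no effect and full effect of the ATA control for full effect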
Outline: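 Released BODIPY-GDP fluoresces less than Rap1-bound BODIPY-GDP; the signal is followed at 480/540 nm at 5-min intervals over 30 min, after 5 min at room temperature. Reactions contain 100 nM EPAC1, 250 nM RAP1B-BODIPY-GDP and 50 uM GDP; results are normalized to ATA and DMSO.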

Sequence of Rap guanine nucleotide exchange factor 3 (Homo sapiens) (O95398 whole entry, looked up): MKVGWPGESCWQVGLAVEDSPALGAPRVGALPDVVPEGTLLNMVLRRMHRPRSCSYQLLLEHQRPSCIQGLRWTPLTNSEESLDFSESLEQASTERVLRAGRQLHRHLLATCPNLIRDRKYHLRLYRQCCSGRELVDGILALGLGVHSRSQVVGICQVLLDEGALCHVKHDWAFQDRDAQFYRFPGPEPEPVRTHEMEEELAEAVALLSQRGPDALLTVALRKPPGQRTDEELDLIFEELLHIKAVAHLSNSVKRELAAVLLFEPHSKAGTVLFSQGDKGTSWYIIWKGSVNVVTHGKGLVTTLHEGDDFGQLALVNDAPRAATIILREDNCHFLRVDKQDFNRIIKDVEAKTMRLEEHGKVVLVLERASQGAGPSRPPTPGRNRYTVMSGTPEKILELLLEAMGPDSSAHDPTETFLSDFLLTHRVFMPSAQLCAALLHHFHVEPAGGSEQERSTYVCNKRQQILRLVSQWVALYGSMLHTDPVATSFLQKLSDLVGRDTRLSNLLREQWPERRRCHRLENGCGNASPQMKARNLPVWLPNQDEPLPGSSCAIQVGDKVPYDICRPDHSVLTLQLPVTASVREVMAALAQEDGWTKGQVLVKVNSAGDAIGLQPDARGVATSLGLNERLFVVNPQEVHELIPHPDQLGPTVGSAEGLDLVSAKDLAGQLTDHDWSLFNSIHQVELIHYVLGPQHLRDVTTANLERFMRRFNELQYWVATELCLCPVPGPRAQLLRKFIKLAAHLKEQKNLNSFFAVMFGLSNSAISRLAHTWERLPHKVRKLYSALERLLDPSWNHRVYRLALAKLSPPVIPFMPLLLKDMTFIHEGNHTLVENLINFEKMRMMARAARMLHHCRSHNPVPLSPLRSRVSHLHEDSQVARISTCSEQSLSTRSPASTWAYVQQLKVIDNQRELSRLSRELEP

SMILES | Potency | activity, negative = inhibition
CC(C)(O)c1ccccc1CC[C@@H](SCC1(CC(=O)O)CC1)c1cccc(/C=C/c2ccc3ccc(Cl)cc3n2)c1 | 25 µM (active) | 
CC1(C)Oc2ccc(C#N)cc2[C@@H](N2CCCC2=O)[C@@H]1O |  | 8.56% (inactive)
Cc1cc2nc3c(=O)[nH]c(=O)nc-3n(C[C@H](O)[C@H](O)[C@H](O)CO)c2cc1C |  | 390% (inactive)
O=C1Nc2ccc(Cl)cc2[C@@](C#CC2CC2)(C(F)(F)F)O1 |  | -12% (inactive)
CCCc1c(OCCCCc2nn[nH]n2)ccc(C(C)=O)c1O | 55.9 µM (active) and inactive | 

biological target: Rap guanine nucleotide exchange factor 3 (Homo sapiens) (UniProt O95398); experiment: Confirmatory qHTS for agonist of cAMP-regulated guanine nucleotide exchange factor 3 (EPAC1) (AID 1645881); conditions: EPAC1 Rap1B BODIPY-GDP exchange fluorescence; series mostly up to 154 µM; activation: at the top concentration;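 further: EPAC1 catalysed release of BODIPY-GDP from Rap1B seen as fluorescence loss; 100% = effect of cAMP agonist control; nearly all actives have a fitted effect of over 75% in size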

SMILES | activation | Potency
CC(C)(O)c1ccccc1CC[C@@H](SCC1(CC(=O)O)CC1)c1cccc(/C=C/c2ccc3ccc(Cl)cc3n2)c1 | -9.69% (inactive) | 
CC1(C)Oc2ccc(C#N)cc2[C@@H](N2CCCC2=O)[C@@H]1O | 8.58% (inactive) | 
O=C1Nc2ccc(Cl)cc2[C@@](C#CC2CC2)(C(F)(F)F)O1 | 12.7% (inactive) | 
CCCc1c(OCCCCc2nn[nH]n2)ccc(C(C)=O)c1O |  | inactive

biological target: Rap guanine nucleotide exchange factor 4 (Homo sapiens) (UniProt Q8WZA2); experiment: Confirmatory qHTS for agonist of cAMP-regulated guanine nucleotide exchange factor 4 (EPAC2) (AID 1645884); conditions: EPAC2 GEF activity, Rap1B-BODIPY-GDP fluorescence; series mostly up to 154 µM; activation: at the top concentration;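 further: nucleotide exchange releases bodipy-GDP from Rap1 and this lowers its fluorescence; on the % scale 0 is the no-effect control and ±100 the full control effect; nearly all actives have a fitted effect of over 65% in size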
Sequence (Q8WZA2 whole entry, looked up): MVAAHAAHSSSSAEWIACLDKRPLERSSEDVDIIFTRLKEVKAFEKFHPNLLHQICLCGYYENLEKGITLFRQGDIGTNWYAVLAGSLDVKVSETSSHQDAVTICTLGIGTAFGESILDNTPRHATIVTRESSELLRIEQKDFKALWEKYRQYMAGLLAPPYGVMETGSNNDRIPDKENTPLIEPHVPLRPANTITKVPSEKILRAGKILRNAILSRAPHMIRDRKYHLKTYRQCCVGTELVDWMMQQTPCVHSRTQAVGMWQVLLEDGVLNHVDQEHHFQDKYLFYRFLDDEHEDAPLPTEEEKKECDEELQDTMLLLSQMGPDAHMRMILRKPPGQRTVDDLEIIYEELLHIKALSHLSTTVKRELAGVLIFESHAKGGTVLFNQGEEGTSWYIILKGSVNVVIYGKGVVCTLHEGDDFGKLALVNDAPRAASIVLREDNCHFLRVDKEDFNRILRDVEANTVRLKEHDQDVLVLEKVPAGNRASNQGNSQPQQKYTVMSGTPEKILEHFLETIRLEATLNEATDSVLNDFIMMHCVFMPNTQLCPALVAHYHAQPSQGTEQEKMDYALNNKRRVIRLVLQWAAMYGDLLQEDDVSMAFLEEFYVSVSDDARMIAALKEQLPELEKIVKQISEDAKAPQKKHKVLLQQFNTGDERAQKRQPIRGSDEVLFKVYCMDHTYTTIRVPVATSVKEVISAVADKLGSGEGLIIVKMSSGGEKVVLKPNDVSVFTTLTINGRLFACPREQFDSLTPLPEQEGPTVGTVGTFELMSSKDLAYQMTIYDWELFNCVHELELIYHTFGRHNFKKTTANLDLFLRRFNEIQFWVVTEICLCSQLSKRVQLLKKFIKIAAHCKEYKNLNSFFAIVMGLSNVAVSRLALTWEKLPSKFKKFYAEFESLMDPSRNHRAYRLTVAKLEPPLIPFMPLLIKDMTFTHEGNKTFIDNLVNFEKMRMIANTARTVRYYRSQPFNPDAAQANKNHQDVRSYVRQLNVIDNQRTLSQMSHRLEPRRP

SMILES | activation | Potency
CC(C)(O)c1ccccc1CC[C@@H](SCC1(CC(=O)O)CC1)c1cccc(/C=C/c2ccc3ccc(Cl)cc3n2)c1 | -16.3% (inactive) | 
CC1(C)Oc2ccc(C#N)cc2[C@@H](N2CCCC2=O)[C@@H]1O | 4.56% (inactive) | 
CCCc1c(OCCCCc2nn[nH]n2)ccc(C(C)=O)c1O |  | inactive

biological target: Rap guanine nucleotide exchange factor 4 (Homo sapiens) (UniProt Q8WZA2); experiment: Confirmatory qHTS for antagonist of cAMP-regulated guanine nucleotide exchange factor 4 (EPAC2) (AID 1645885); conditions: EPAC2 Rap1B-BODIPY-GDP exchange fluorescence, biochemical; series mostly up to 114 µM; activity change, negative = inhibition: at the top concentration; further: nearly all actives have a fitted effect of over 25% in size; further: potency means the concentration at half of the fitted maximal effect; on activity change, negative = inhibition: on the % scale 0 is the no-effect control and ±100 the full control effect

SMILES | activity change, negative = inhibition | Potency
CC1(C)Oc2ccc(C#N)cc2[C@@H](N2CCCC2=O)[C@@H]1O | 16.1% (inactive) | 
Cc1cc2nc3c(=O)[nH]c(=O)nc-3n(C[C@H](O)[C@H](O)[C@H](O)CO)c2cc1C |  | inactive
O=C1Nc2ccc(Cl)cc2[C@@](C#CC2CC2)(C(F)(F)F)O1 |  | 44.1 µM (active)
CCCc1c(OCCCCc2nn[nH]n2)ccc(C(C)=O)c1O | -26.3% [at 12.7 µM] (inactive) | 15.6 µM (active)
